How the values were obtained:
Assay in all cases: PBM binding z-score (relative to random genomic background probes); higher = stronger binding; sequences stand for … in GC…GCGATTGACAGCGTAGAATGAAGG
[1] = system: RARb homodimer (NR concentration 270 nM)
Summary of the method: (§1)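 Antibodies against each partner of ligand-free nuclear receptor dimers (one per run) detected binding on custom Agilent 4×180K protein-binding microarrays after 1 h incubation. The double-stranded probes had 34-nt variable regions carrying direct-repeat seeds, single-nucleotide variants, half-site ablations and random human genomic background sequences. Binding z-scores, from regression-normalized fluorescence, use the random background probes as reference.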

[2] = system: RARg:RXRa (NR concentration 270 nM, RXRa partner concentration 90 nM)
Summary of the method: as §1

[3] = system: RARg homodimer (NR concentration 270 nM)
Summary of the method: as §1

[4] = system: RXRa DBDmut IVT, anti-RXR (DBD mutation: RXRa K156A/R161A, NR concentration 90 nM)
Summary of the method: as §1

[5] = system: RXRa homodimer (NR concentration 180 nM)
Summary of the method: as §1

[6] = system: THRa:RXRa (NR concentration 90 nM, RXRa partner concentration 90 nM)
Summary of the method: as §1

[7] = system: THRa homodimer (NR concentration 90 nM)
Summary of the method: as §1

[8] = system: VDR homodimer (NR concentration 270 nM)
Summary of the method: as §1

Sequence	PBM binding z-score [1]	PBM binding z-score [2]	PBM binding z-score [3]	PBM binding z-score [4]	PBM binding z-score [5]	PBM binding z-score [6]	PBM binding z-score [7]	PBM binding z-score [8]
GCTTACGGGTCAAAGGTTATACCATGAATAGAAT	3.74	6.93	4.71	2.59	9.41	4.17	0.206	1.77
TAGCCTAGGTCATGGGCCAGCATACCACGCGAAC	2.95	4.29	4.36	-0.00159	3.28	3.04	0.897	0.227
TAGCCTAGGTCATTGGCCCAGTATAGTACGCATC	2.57	3.61	4.14	1.51	2.56	2.76	0.907	0.973
TCTATTAGTTGATTAGGACAACCGAAACAGCGGA	0.549	0.758	0.926	1.39	0.79	1.84	1.63	1.03
CAAACTAGGTCAAGGTCAAAGTCGGTTTGTGCCA	5.13	6.18	6.97	3.21	6.34	4.35	3.74	4.46
CGTCCAAGGTGAAGGTCAGTGAAAGAGACTCGAA	3.4	3.39	3.88	0.585	2.36	2.71	0.956	0.389
GGAACGAGGGCAATCGAGTTGATAGCATGGCGAT	0.554	1.14	1.22	1.84	0.638	2.64	-0.649	1.87
CAAACTAGGTCACGAAAGGTCAAAGGCGAATGAC	5.95	8.09	8.64	1.99	8.7	5.15	2.55	3.38
CCAGACAGGTCAAAGGTAACTCAGTCTGGTACGC	3.43	5.62	4.75	2.47	6.86	3.06	0.0861	0.986
CTACCAAAGTGAACAAGGTCGTTGATTACTATTC	1.32	0.65	0.529	1.69	0.996	1.94	1.24	2.22
CCTTACGGGTCACTCCAGCTTATAGCATCGGAGT	2.64	4.1	4.22	1.69	3.9	2.22	-0.158	0.747
GCTAGTTGGTCAGTAAAAGTTCACACACCGGTCG	3.69	3.04	2.42	1.07	1.82	1.46	0.436	2.91
TCTAATTGGTCACGGAGGTCACACACGACGGGTA	4.68	5.01	5.18	1.55	5.28	3.73	2.75	3.23
CAAACTAGGTCAAAGGTCCAAGTCGAGCCAACCA	3.54	4.98	5.05	2.31	5.69	3.15	0.728	1.77
CCTCGGAGGACAACAGGAGGTCAGATCTGCCAGA	3.64	3.34	3.12	0.415	1.59	2.81	1.03	1.28
GCTAGCAGGCCGTTTGGGTCACTCAATGACGGGC	1.43	0.678	0.649	-0.318	0.67	1.61	0.166	0.089
GGAGCGAGGGCATTCGAGTTGATAGCATGGCGAT	0.497	0.849	1.26	2.53	0.554	3.15	-0.906	3.06
CATCCTAGGTCAGGGCCAGTATAGGAGGAACGTT	2.73	3.24	4.12	0.0171	2.22	2.52	0.878	0.11
CTCGAAAGGACGGTTGAGGTGAGTATACGGATAA	0.363	0.406	0.541	-0.024	0.139	2.93	0.887	0.0364

Sequence	PBM binding z-score [1]	PBM binding z-score [2]	PBM binding z-score [3]	PBM binding z-score [4]	PBM binding z-score [5]	PBM binding z-score [6]	PBM binding z-score [7]	PBM binding z-score [8]
ATCTCTAGGTAAGACTCAGTACAGTGAAGAACGC	0.3	0.259	0.586	0.238	0.176	0.369	0.766	0.66
CGAACTGGGTCATCCAGGACAGTGAATACATTGA	2.71	3.55	3.7	1.35	2.99	3.48	1.25	1.8
CCAGACAGGTGAAAGGTATCTCAGTCTGGTACGC	0.311	0.551	0.554	0.109	0.972	0.0736	-0.151	-0.194
CAAACTAGGTCACCAAAGGTCAAAGTCGAATGAC	5.94	7.87	8.54	2.57	7.91	5.17	2.46	3.85
TTACCAAGGTGAGCTGATGTCGTTGATCCAACTC	0.273	0.225	0.147	-0.369	0.239	1.48	0.0669	-0.492
TCTTGTAGATCGACAGGAGGTTAAGAAAGATCGA	0.302	0.34	0.0753	0.223	0.86	0.713	-0.764	-0.181
GCTGCTAGGTCAGGTTGGTCCGCTAACGGGTACG	2.4	2.29	3.46	0.513	0.839	2.36	0.57	-0.0405
ACTATTAGTTGAGACGAGGGTAACCGATAGGTTG	0.218	0.256	0.596	0.227	0.443	1.55	-0.208	0.283
CTCGAAAGGTCGTGCTCAGGTGAGTAAACCAAAC	2.84	5.23	4.05	1.99	4.99	4.08	0.933	0.941
ATATGTAGGTTAGCTTGGGTCATTCAGACTAGGC	2.7	2.07	1.67	0.678	1.89	4.29	1.36	1.36
ACAGACAGGTAAGTGAAGGTAACTCAGCTGGACG	-0.171	-0.116	0.263	-0.281	-0.0799	0.972	-0.0252	-0.27
CCTAGTTGGTTAAGGTCACACACGCTATAGGTAC	4.5	4.48	4.33	2.36	4.63	4.64	6.15	4.12
GTACCAAGGGGAATAGGTCGTTGATGAGTAGGCG	0.74	0.528	0.371	-0.365	0.651	0.124	-0.309	0.49
CCTAGCAGGCCAATCTGGGGCACTCAAGGCTTGA	0.233	-0.125	0.0351	-0.585	-0.29	1.65	-0.87	-0.374
TCTAGCAGGCCAGACGGTCACTCAAGAGGTACGG	1.12	0.224	0.8	-0.226	0.291	-0.447	-0.799	-1.01
CCTGCTAGGTCATGGTAAGCTAATCTACAGTATG	2.79	3.8	4.48	1.84	2.62	2.98	1.22	-0.214
TGAATGAGGATATAAGATCAGGGAACGTTGCAAA	-0.689	0.125	0.402	-0.562	0.189	0.534	-0.316	-0.0248
ACTAGTTGGTCAGCGGAGGTCACACACAATTCGG	4.09	3.96	4.21	0.9	3.77	4.32	2.89	3.02
TCTAGCAGGCCAGTGGGTCACTCAAGAGGTACGG	1.64	1.37	1.24	-0.186	1.18	0.549	-0.701	-0.424

Sequence	PBM binding z-score [1]	PBM binding z-score [2]	PBM binding z-score [3]	PBM binding z-score [4]	PBM binding z-score [5]	PBM binding z-score [6]	PBM binding z-score [7]	PBM binding z-score [8]
CCTCGGAGGACAACAGGAGGTCACAGCTGCCAGA	4.25	4.52	3.89	0.736	3.9	3.81	2.24	2.42
TCGAGTAGTTTAGTCGGGGCATTCAGCCAACATA	0.253	-0.495	-0.511	0.57	-0.338	0.245	0.214	0.234
TCATATAGGTAAAGGTGTAAGTCGAACGATATGA	-0.352	0.365	0.406	0.642	0.621	-0.275	-0.761	-0.275
TAGCCTACGTCATGCGGGCCAGTATAGTGTCGGC	-0.71	-0.452	-0.536	-0.98	-0.341	-1.7	-0.856	-1.16
CGAACGAGGGCATGACTTGATAGCAAATGCCGAT	0.668	1.26	1.54	2.16	0.981	1.2	-0.168	0.849
CTACCAAGGTGAACAAGGTCGTTGAATACTATTC	2.13	1.97	1.95	1.24	1.98	3.25	1.83	2.1
TCTATTATTTGATTAGGGCAACCGAAACAGCGGA	0.742	0.671	0.596	1.27	0.751	0.898	1.07	1.47
CGTCCAAGGTCAATGCTAGGTCAGTGCAAGCATT	5.12	7.51	6.92	3.53	5.11	4.39	3.05	3.46
TGAAGGAGGTTAAAGATCAGGGAACGTGGCGTCG	1.01	1.89	0.932	-0.223	3.25	1.26	0.214	0.438
TCTAGTTGGTCAAAGTTCACACACTCGAAATGCG	4.37	4.88	4.04	2.68	4.73	2.62	1.04	4.58
GGAACGAGGGCAGTCGAGTTGATAGCATGGCGAT	0.327	0.643	1.18	1.1	0.35	1.52	-0.895	1.02
AGAATGAGTTTATACGTAGATCAGGGAAGAAAGT	-0.157	0.14	0.357	3.89	-0.175	-0.0164	-0.368	3.35
ACAGACAGGTGGTGAAGGTAACTCAGGCTATCAT	0.218	0.00728	-0.0161	-0.443	0.0945	0.769	0.206	-0.381
CGTCAAAGTTCAACTAAGGTAACCTAAAGCACGC	4.36	6.08	6.64	4.81	4.92	5.31	2.1	4.48
GCAGACAGGTGAAACTCAGGTAACTCAGGGTGGC	0.42	1.03	0.566	-0.185	0.901	2.7	0.521	-0.73
CCTATCAGGCCAATCTGGGTCACTCAAGGCTTGA	2.48	1.44	1.71	0.421	1.14	4.02	1.16	-0.0119
TCGAGTAGGTTAGGGGAATTCAGAATGGCGTCGA	0.239	-0.23	-0.153	0.0691	-0.0464	0.0502	-0.191	-0.0168
TGAATGAGGTTATAAGATCTGGGAACGTTGCAAA	0.515	1.04	0.631	0.607	1.61	1.67	0.199	0.194
GCTCGTAGGACAAGGTCAGAGCTTTGTCCGTAGA	2.93	2.95	3.49	0.281	2.55	2.64	0.975	0.106

Source: the supplement of paper PMC6555819
